# Screens: PubChem BioAssay, National Center for Advancing Translational Sciences (NCATS)
# A selection: hits, their analogues and other compounds. The true share with any hit is near 2.2%.
# FUS yeast rescue = rescues growth of FUS-expressing yeast; AID 1347120; 390,000 compounds, 0.24% hits; S. cerevisiae FUS-expressing, growth rescue, OD600, 24 h; Potency, µM (top dose mostly 76.6 µM), usual class: activators;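 also: plate controls were DMSO vehicle for no effect and reference control for full effect; nearly all actives have a fitted effect of over 55% in size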
#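 Quantitative HTS measuring growth restoration of FUS-toxic yeast. Galactose-induced cells (OD 0.005) were exposed 24hr at 30C to compounds at several concentrations, then absorbance at 600 nm was recorded.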
# Mito fusion act = mitochondrial division inhibition or fusion activation | AID 485298 | S. cerevisiae fusion-defective mutant growth rescue, CellTiterGlo 48 h | 320,000 compounds, 0.23% hits | Potency, µM (series often up to 46.1 µM), without a hit: at the top dose growth rescue (activation), most hits filed as activators; also: % of control where 0% means no effect; nearly all actives have a fitted effect of over 45% in size
#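 S. cerevisiae fusion-defective temperature-sensitive mutants (e.g. fzo1-1, mgm1-5) grown 48 h at 37C in YPEG (ethanol/glycerol non-fermentable) medium with 23 nl compound per well; growth rescue read as CellTiterGlo luminescence.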
# aSyn rescue = rescues yeast growth from alpha-synuclein toxicity; 370,000 compounds, 0.14% hits; Potency, µM (series often up to 46.1 µM), for inactives: at the highest dose growth rescue (activation), actives largely listed as activators; Yeast expressing alpha-synuclein, growth rescue, BacTiter-Glo, 24 h; AID 652106; also: % of control where 0% means no effect; nearly all actives have a fitted effect of over 65% in size
#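 Rescue of yeast growth: cells expressing toxic alpha-synuclein, induced in galactose at OD600 0.02, incubated with compound 24 h at 30 C. ATP luminescence quantified growth; inhibitors of toxicity appear as activators.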
# Abeta rescue = A-beta toxicity reversal in yeast. yeast expressing A-beta42, growth rescue, OD600, 48 h; response scale: 0% DMSO, 100% iron-clioquinol control. Potency, µM (highest dose often 46.1 µM), actives largely listed as activators. 410,000 compounds, 0.063% hits. AID 1347071; also: nearly all actives have a fitted effect of over 55% in size
#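 Yeast growth medium received pinned compounds, then yeast cells expressing toxic A-beta were added; plates incubated at 30 C for 48 hr. Growth read as absorbance at 600 nm, normalized to DMSO and equimolar FeCl3 plus clioquinol controls.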
# TDP43 rescue = rescues yeast growth from TDP-43 toxicity; TDP-43 expressing yeast growth rescue, BacTiter-Glo, 24 h; 410,000 compounds, 1.8% hits; Potency, µM (highest dose often 46.1 µM), for the others: at the top dose growth rescue (activation), most hits filed as activators; also: % of control where 0% means no effect; nearly all actives have a fitted effect of over 50% in size
#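 In this qHTS, compounds that restore growth of yeast expressing TDP-43 appear as activators. Cells (OD600=0.02, galactose medium, raffinose-pregrown) are incubated with compound 24 hr at 30 deg C and growth is quantified by BacTiter-Glo.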
# Starred values were filed as active, the others as inactive; i = inactive; ? = inconclusive; / = no result given; ! = repeats disagree; [ ] = another dose, or the depositor's remark. Calls follow the shape of the dose curve; as a rule, active = well fitted curve in the direction sought with a large enough effect; inconclusive = small, poorly fitted or top-dose-only effect, or another doubt; inactive = no such curve, though single readings can be large; an effect the other way counts as inactive or inconclusive. Potency is read from the fitted curve at half-maximal effect.
SMILES,FUS yeast rescue,Mito fusion act,aSyn rescue,Abeta rescue,TDP43 rescue
COc1ccc([N+](=O)[O-])cc1NC(=O)CSCc1ccc(Br)cc1,i,?,2%,i,13µM*
COc1ccc(Nc2ccc3cc(S(=O)(=O)N4CCCC4)ccc3n2)cc1OC,?,/,/,i,6%
COc1cccc(/C=C2\CCC(C3CCCC3)C2=O)c1OC (configuration not stated),7.9µM*,-14%,-10%,i,?
Cc1ccccc1NS(=O)(=O)c1ccc(C(=O)N2CCN(c3ccccc3O)CC2)cc1,/,5%,-1%,i,18%
CCCCN(C)c1c(C)nc2ccc(C(=O)NCCOc3ccc(OC)cc3)cn12,i,/,-7%,i,25%
COc1ccc([N+](=O)[O-])cc1NC(=O)CSCc1ccccc1C,/,25%,5%,i,13µM*
O=C(Nc1ccccc1)C1Cc2c(-c3ccc4c(c3)OCO4)ccnc2O1 (configuration not stated),i,/,16%,i,35µM*
COc1ccc(N=Nc2nc3ccc(Br)cc3n2C)cc1,i,-5%,-15%,i,13µM*
CN1C(=O)c2ccc(Oc3ccccc3)cc2C1=O,i,/,6%,i,?
O=C(CS(=O)c1ccc(C(F)(F)F)cc1[N+](=O)[O-])Oc1ccccc1 (configuration not stated),i,4%,-16%,i,22µM*
CCc1ccc(NS(=O)(=O)c2cc(-c3cnc(C4CC4)o3)ccc2C)cc1,?,/,/,i,?
COc1cc2c(cc1OC)C(C)N(C(=O)c1cccc([N+](=O)[O-])c1)CC2 (configuration not stated),i,2%,22µM*,i,13µM*
CC(C)[C@@H]1CC[C@@H](C)c2c(-c3ccccc3)n[nH]c21,i,-19%,?,i,11µM*
COc1ccc(S(=O)(=O)N(CC(=O)NCc2ccc(C)cc2)c2ccc(Cl)cc2)cc1,i,/,/,i,11%
Cc1ccccc1CC1(C)C(=O)Nc2ccc(S(=O)(=O)NC3CCCCC3)cc21 (configuration not stated),i,/,-2%,i,26%
Clc1ccc(-n2nnnc2-c2cnc(-c3ccncc3)nc2-c2cccs2)cc1,i,14µM*,16%,i,0%
c1ccc(-c2ccc3[nH]ccc3c2)cc1,i,-3%,-27%,i,13µM*
COc1ccccc1NC(=O)CSC1=Nc2ccccc2C2=NC(CCC(=O)NCc3ccco3)C(=O)N12 (configuration not stated),i,/,/,i,?
Cc1c2cc[n+](CCN3CCCCC3)cc2c(C)c2c1[nH]c1ccc(O)cc12,/,/,2%,i,7%
CC(=O)NC(c1ccc(N(C)C)cc1)c1cc(Cl)c2cccnc2c1O (configuration not stated),i,/,15%,i,28µM*
COc1cc(-c2nc(C(=O)NCC3CCCO3)cc3c2[nH]c2ccccc23)cc(OC)c1OC (configuration not stated),?,0%,?,i,28µM*
Cc1cccc(CSc2nc(N)c(C#N)c(-c3cccs3)c2C#N)c1,i,13µM*,/,i,?
CCCCn1nc(C(=O)N(CC)CC(=O)Nc2c(F)cccc2F)c2ccccc2c1=O,?,2%,0%[1.84 µM],i,7%
Nc1[nH]ncc1N=Nc1ccc(Cl)cc1,i,-1%,15%,i,18µM*
CC(=O)c1ccc(N2CCN(C(=O)c3ccccc3SCC(=O)NCc3ccco3)CC2)c(F)c1,/,/,-1%,i,0%
SMILES,FUS yeast rescue,Mito fusion act,aSyn rescue,Abeta rescue,TDP43 rescue
Cc1ccc2nc(-c3ccccc3)c(Cc3cccc(Cl)c3)n2c1,i,/,-1%,i,8%
O=C(CCCCn1c(=O)c2ccccc2n(Cc2ccccc2Cl)c1=O)NCCc1ccccc1,i,/,/,i,-2%
Cc1coc2cc3oc(=O)c(CCC(=O)N4C[C@H]5C[C@@H](C4)c4cccc(=O)n4C5)c(C)c3cc12,?,-2%,3%,i,8%
COc1ccc(-c2cn3nc(N4CCCC(C(=O)NCc5ccccc5C)C4)sc3n2)cc1 (configuration not stated),i,/,/,i,4%
COc1cc(C(O)c2nc(-c3ccc(C)c(C)c3)cs2)ccc1F (configuration not stated),i,/,?,i,35µM*
N=C(N)SCc1cccc2c(=O)cc(-c3ccccc3)oc12,/,/,6%,/,/
